{"source": "PubChem BioAssay (NCI)", "note": "Several values for one entry are separate records, joined by “and”; a condition that tells them apart may be missing. Identical values can stand only once. This is part of a sample that, as a whole, favours compounds with a hit. Of some 83,000 tested, about 20% had one in any assay.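 Activity criterion: percent growth below 10, measured after cells in 96-well plates were exposed to a single compound concentration for 48 hours.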 Activity calls are given as the source filed them.", "data": [{"system": "RPMI-8226 leukemia", "assay": "NCI-60 one-dose screen, 48 h (100 = growth as untreated, 0 = no growth, -100 = all killed)", "conditions": "10 µM unless noted", "values": [{"smiles": "CC12OC(CC(O)C1O)n1c3ccccc3c3c4c(c5c6ccccc6n2c5c31)C(=O)N(CCN1CCOCC1)C4=O", "note": "(centres undefined)", "growth": "6.35% (active)"}, {"smiles": "Cc1c(O)c(O)cc2c3c(oc12)CC(c1ccc2c(c1)OCO2)CC3=O", "note": "(centres undefined)", "growth": "87.5% (inactive)"}, {"smiles": "N#CC1=C(N)Oc2c(sc3c(Br)cccc23)C1c1ccccn1", "note": "(centres undefined)", "growth": "30% (inactive)"}, {"smiles": "COc1cc2nc3cc([N+](=O)[O-])ccc3c(NCCNCC(C)(C)O)c2cc1OC", "growth": "-8.62% (active)"}, {"smiles": "CCOc1ccccc1NC(=O)c1cc2ccccc2cc1O", "growth": "25.8% (inactive)"}]}, {"system": "OVCAR-8 ovarian", "assay": "NCI-60 one-dose screen, 48 h (100 = growth as untreated, 0 = no growth, -100 = all killed)", "conditions": "10 µM unless noted", "values": [{"smiles": "CN1CCN(CCCN2c3ccccc3Sc3ccc(Cl)cc32)CC1", "growth": "84.8% (inactive) and 85.4% (inactive)"}, {"smiles": "O=C(c1cccc(Br)c1)N1CCN(c2ccnc3cc(Cl)ccc23)CC1", "growth": "80.2% (inactive)"}, {"smiles": "N#CSc1c[nH]c2ccc(/C=C/C(=O)/C=C(/C=C/c3ccc4[nH]cc(SC#N)c4c3)OB(F)F)cc12", "growth": "-21.6% (active)"}, {"smiles": "COc1cc(Nc2nc3ccccc3cc2C(=O)Nc2ccc(F)c(F)c2)cc(OC)c1OC", "growth": "15.5% (inactive)"}, {"smiles": "CCOC(=O)CC1CSC(c2cccc(Cl)c2)=N1", "note": "(centres undefined)", "growth": "102% (inactive)"}, {"smiles": "CC/C=C\\C/C=C\\C[C@H](O)C/C=C1/C(=O)C=C[C@@H]1C/C=C\\CCCC(=O)OC", "growth": "7.41% (active)"}, {"smiles": "CCCCCCNC(=O)Oc1ccc(/C(=C(/CC)Cc2ccccc2)c2ccc(OCCCN(C)C)cc2)cc1", "growth": "83.9% (inactive)"}, {"smiles": "NC(N)=NC(N)=NCCCc1ccco1", "growth": "96% (inactive)"}, {"smiles": "O=C(N=Nc1c(O)[nH]c2ccccc12)Nc1ccccc1Cl", "growth": "97.5% (inactive)"}, {"smiles": "O=C(N/N=C/c1ccc(O)cc1O)c1cccc(Nc2ccnc(C(F)(F)F)c2)c1", "growth": "22.7% (inactive)"}, {"smiles": "O=C(Nc1ccc2ccccc2c1)c1cc2ccccc2cc1O", "growth": "102% (inactive)"}, {"smiles": "Cc1ccc(-c2nc3nc(-c4ccccc4)nc(N4CCN(S(=O)(=O)c5ccccc5)CC4)c3o2)cc1", "growth": "75.5% (inactive)"}, {"smiles": "Cn1cc(C2=C(c3cccc4ccccc34)C(=O)NC2=O)c2cc(Br)ccc21", "growth": "95.9% (inactive)"}, {"smiles": "CC[C@@H]1NC(=O)[C@H]([C@H](O)[C@H](C)C/C=C/c2ccc(CN3C(=O)C(C)=C(C)C3=O)cc2)N(C)C(=O)[C@H](C(C)C)N(C)C(=O)[C@H](CC(C)C)N(C)C(=O)[C@H](CC(C)C)N(C)C(=O)[C@@H](C)NC(=O)[C@H](C)NC(=O)[C@H](CC(C)C)N(C)C(=O)[C@H](C(C)C)NC(=O)[C@H](CC(C)C)N(C)C(=O)CN(C)C1=O", "growth": "78.5% (inactive)"}, {"smiles": "O=C1/C(=C/c2ccc(F)c(F)c2)CN(C(=O)C(Cl)Cl)C/C1=C\\c1ccc(F)c(F)c1", "growth": "-95.4% (active)"}, {"smiles": "O=C1C(c2c[nH]c3ccccc23)=C(c2coc3cc(Br)ccc23)C(=O)N1O", "growth": "106% (inactive)"}, {"smiles": "CC1=CC(C)(C)NC(=S)N1c1ccc(Cl)cc1", "growth": "100% (inactive) and 104% (inactive)"}, {"smiles": "O=C1/C(=C/c2ccccc2)CN(C(=O)C(Cl)Cl)C/C1=C\\c1ccccc1", "growth": "10.7% (inactive)"}, {"smiles": "CC(=O)N1N=C(c2ccc(Nc3nc(Nc4ccc(F)cc4)nc(Nc4ccc(Cl)cc4)n3)cc2)CC1c1ccc(N(C)C)cc1", "note": "(centres undefined)", "growth": "40.2% (inactive)"}, {"smiles": "CCCN1C(=O)/C(=c2\\sc3n(c2=O)NC2C(N=3)N(CC)C(=O)N2CC)c2ccccc21", "note": "(centres undefined)", "growth": "35.7% (inactive)"}, {"smiles": "CONC1=Nc2cc(NC(N)=NCc3ccccc3)c(N(C)C3CCCCC3)cc2OC1", "growth": "83.9% (inactive)"}, {"smiles": "Cc1c(CC(=O)OCCO)cc(-c2ccc(Cl)cc2)n1-c1ccccc1", "growth": "92.4% (inactive)"}, {"smiles": "COc1cc(/C=C2\\CCC/C(=C\\c3cc(CN4CCCC4)c(O)c(OC)c3)C2=O)cc(CN2CCCC2)c1O", "growth": "8.24% (active)"}, {"smiles": "Fc1ccccc1-c1cnn2cc(-c3ccccc3)cnc12", "growth": "94.1% (inactive)"}, {"smiles": "CC(C)(C)c1cc(NC(=O)Nc2ccc(-c3cn4c(n3)sc3cc(OCCN5CCOCC5)ccc34)cc2)no1", "growth": "13.2% (inactive) and -9.65% (active)"}, {"smiles": "COc1ccc(/C=N/NC(=O)CN2CCN(c3cc4c(cc3F)c(=O)c(C(=O)O)cn4C3CC3)CC2)cc1O", "growth": "95.1% (inactive)"}, {"smiles": "NNCCc1ccccc1", "growth": "116% (inactive) and 96.7% (inactive)"}, {"smiles": "CNC(=O)c1cc(Oc2ccc3nc(NC(=O)Nc4ccc(C(F)(F)F)cc4)sc3c2)ccn1", "growth": "48.5% (inactive)"}, {"smiles": "CC1=C2[C@@H](CC1)[C@]1(C)O[C@@](C3CC3)(C[C@H]1OC(=O)CO)[C@H]2OC(=O)/C=C/c1ccccc1", "growth": "8.13% (active)"}, {"smiles": "O=C(c1ccc(Nc2nccc(NCCCNc3ccnc4cc(Cl)ccc34)n2)cc1)N1CCCCC1", "growth": "34% (inactive)"}, {"smiles": "CCN(CC)CC#CCOC(=O)[C@]1(C)CCC[C@]2(C)c3ccc(C(C)C)cc3CC[C@@H]12", "growth": "94.2% (inactive)"}, {"smiles": "Nc1nc2ccccc2c2c(=O)c3ccc(Cl)cc3sc12", "growth": "103% (inactive)"}, {"smiles": "Nc1nc2c(s1)CCc1cn(S(=O)(=O)c3ccccc3)cc1-2", "growth": "88.6% (inactive) and 110% (inactive)"}, {"smiles": "COc1cccc(NC(=O)c2sc3nc(C)c(C(O)c4ccccc4)cc3c2N)c1", "note": "(centres undefined)", "growth": "8.45% (active)"}, {"smiles": "CC12OC(CC(O)C1O)n1c3ccccc3c3c4c(c5c6ccccc6n2c5c31)C(=O)N(CCN1CCOCC1)C4=O", "note": "(centres undefined)", "growth": "17% (inactive)"}, {"smiles": "Cc1c(O)c(O)cc2c3c(oc12)CC(c1ccc2c(c1)OCO2)CC3=O", "note": "(centres undefined)", "growth": "94.8% (inactive)"}, {"smiles": "N#CC1=C(N)Oc2c(sc3c(Br)cccc23)C1c1ccccn1", "note": "(centres undefined)", "growth": "53.8% (inactive)"}, {"smiles": "COc1cc2nc3cc([N+](=O)[O-])ccc3c(NCCNCC(C)(C)O)c2cc1OC", "growth": "-3.94% (active)"}, {"smiles": "CCOc1ccccc1NC(=O)c1cc2ccccc2cc1O", "growth": "52% (inactive)"}]}]}
